Source: PubChem BioAssay (NCI)
Values joined by “and” are separate entries in the source; they are usually repeats but may differ in a detail not shown here. Equal entries are not always repeated. About 83,000 compounds went through this panel and 20% of them were active in at least one assay; those are over-represented in the sample as a whole.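 Cells were grown in 96-well plates and exposed to the test compound at a single concentration for 48 hours; results are reported as percent growth, with values below 10 considered active.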 Unmarked numbers belong to inactive results. Active and inactive are the calls of the source.

These compounds were tested on MDA-MB-468 breast (assay: NCI-60 one-dose screen, 48 h (100 = growth as untreated, 0 = no growth, -100 = all killed)). Conditions: 10 µM unless noted.

Question: For `O=C1NN(C(=O)c2ccc(Cl)cc2)C(c2ccccc2)=N/C1=C\c1ccc(F)cc1`, which growth is on record?
Answer: 67.9%

Question: With `C=CCOc1ccc(/C(Cl)=N/N=C(\Cl)c2cc(OC)c(OC)c(OC)c2)cc1` as the compound, how does the growth read?
Answer: 23.3%

Question: `CS(=O)(=O)Nc1cc(-c2ccc3ncnc(Nc4ccc(F)c(Cl)c4)c3c2)cnc1Cl` was tested. Which growth did it give?
Answer: -43.3% (active)

Question: `O=S(=O)(NCCNc1cc(-c2c(-c3cccc(O)c3)nc3sccn23)ccn1)c1ccc(C(F)(F)F)cc1` was tested. Which growth did it give?
Answer: 30.7%

Question: Which growth does the source give for `CCCCN(CCCC)C(=O)CC` here?
Answer: 113%

Question: Which growth does the source give for `CCNC(=O)Oc1ccc(/C(=C(/C)c2ccccc2)c2ccc(OCCN3CCCC3)cc2)cc1` here?
Answer: 80.3%

Question: `OC(COc1cccc2ccccc12)CN1CCN(c2ccc(Cl)cc2)CC1` (centres undefined) was tested. Which growth did it give?
Answer: 58.7% and 96.8%

Question: Which growth does the source give for `Nc1ccn([C@@H]2O[C@H](COP(=O)(O)O[C@@H]3C[C@H](n4cc(F)c(=O)[nH]c4=O)O[C@@H]3COP(=O)(O)O[C@@H]3C[C@H](n4cc(F)c(=O)[nH]c4=O)O[C@@H]3COP(=O)(O)O[C@@H]3C[C@H](n4cc(F)c(=O)[nH]c4=O)O[C@@H]3COP(=O)(O)O[C@@H]3C[C@H](n4cc(F)c(=O)[nH]c4=O)O[C@@H]3COP(=O)(O)O[C@@H]3C[C@H](n4cc(F)c(=O)[nH]c4=O)O[C@@H]3COP(=O)(O)O[C@@H]3C[C@H](n4cc(F)c(=O)[nH]c4=O)O[C@@H]3COP(=O)(O)O[C@@H]3C[C@H](n4cc(F)c(=O)[nH]c4=O)O[C@@H]3COP(=O)(O)O[C@@H]3C[C@H](n4cc(F)c(=O)[nH]c4=O)O[C@@H]3COP(=O)(O)O[C@@H]3C[C@H](n4cc(F)c(=O)[nH]c4=O)O[C@@H]3COP(=O)(O)O[C@@H]3C[C@H](n4cc(F)c(=O)[nH]c4=O)O[C@@H]3COP(=O)(O)OCCOCCOCCOCCOCCOCCO)[C@H](O)C2O)c(=O)n1` (some centres undefined) here?
Answer: 77%

Question: For `CN1C(=O)C2(SCC(C(=O)NCc3ccccc3)N2C(=O)C2CCCCC2)c2ccccc21` (centres undefined), which growth is on record?
Answer: 98.2%

Question: `CCOC(=O)c1sc2nc(-c3cccc(O)c3)nc(N3CCOCC3)c2c1C` was tested. Which growth did it give?
Answer: 47.5%

Question: With `COCCOc1cc2ncnc(N3CCN(c4ncc(S(=O)(=O)N5CCCCC5)cn4)CC3)c2cc1OCCOC` as the compound, how does the growth read?
Answer: 75.3%

Question: `COc1ccc2[nH]cc(-c3nonc3-c3c[nH]c4ccc(Br)cc34)c2c1` was tested. Which growth did it give?
Answer: 77.8%

Question: `C=C1C(=O)O[C@@H]2C[C@@H](C)/C=C\C(=O)[C@](C)(OC(C)=O)C[C@H](OC(=O)/C(C)=C\C)[C@@H]12` was tested. Which growth did it give?
Answer: -59.1% (active)

Question: For `CCCCCC(/C=N\NC(=S)N/N=C/C(=C/c1ccccc1)CCCCC)=C\c1ccccc1`, which growth is on record?
Answer: 47.4%

Question: For `CCc1ccccc1NC(=O)c1sc2nc3c(cc2c1N)C(=O)CCC3`, which growth is on record?
Answer: 43.3%

Question: Which growth does the source give for `C=C(C)[C@@H]1CC[C@]2(C(=O)NCCNCCNCCN)CC[C@]3(C)[C@H](CC[C@@H]4[C@@]5(C)CCC(=O)C(C)(C)[C@@H]5CC[C@]43C)[C@@H]12` here?
Answer: -49.1% [100 µM] (active)

Question: For `NS(=O)(=O)c1ccc(CCNC(=O)/C=C/c2ccc(Cl)cc2)cc1`, which growth is on record?
Answer: 103%

Question: How did the growth turn out when `FC(F)(F)c1cccc(Oc2ccc(Nc3ncnc4ccc(OCCCN5CCOCC5)cc34)cc2Cl)c1` was run?
Answer: 5.72% (active)

Question: How did the growth turn out when `CS(=O)(=O)c1ccc(-c2[nH]c3ccc(F)cc3c2/C=N/NC(N)=S)cc1` was run?
Answer: 8.01% (active)

Question: For `COc1cc(C[C@H]2COc3cc(O)cc(O)c3C2=O)ccc1O`, which growth is on record?
Answer: 26.2%

Question: For `COC(=O)/C=C/C(=O)NC(N)=O`, which growth is on record?
Answer: 90.8%

Question: How did the growth turn out when `CC(C)N1C(=O)S/C(=C2/SC(=O)N(C(C)C)C2=O)C1=O` was run?
Answer: 94.5%

Question: With `COC(=O)Nc1ccc(NC(=O)OC)cc1` as the compound, how does the growth read?
Answer: 97.3%

Question: For `CC(C)CNCC(=O)Nc1ccc(Cc2ccc(NC(=O)CNCC(C)C)cc2)cc1`, which growth is on record?
Answer: 79.5%

Question: With `OCc1nnn(-c2ccccc2)c1CO` as the compound, how does the growth read?
Answer: 125%

Question: With `N#Cc1c(NC(=O)NCc2ccccc2)sc2c1CCCC2` as the compound, how does the growth read?
Answer: -33.5% (active)

Question: For `Cc1cc2c(C(C)C)c(O)c(O)c(C=NCCCCC(=O)O)c2c(O)c1-c1c(C)cc2c(C(C)C)c(O)c(O)c(C=NCCCCC(=O)O)c2c1O`, which growth is on record?
Answer: 35.4%

Question: With `COc1cc(NC(=O)CSc2nc3ccccc3c(=O)n2CCc2ccccc2)cc(OC)c1OC` as the compound, how does the growth read?
Answer: 29.9%

Question: With `Cc1ccc(N=Nc2ccccc2)cc1` as the compound, how does the growth read?
Answer: 95.2%
